The panel holds about 83,000 compounds, 20% with a hit somewhere; the sample as a whole holds those more often.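 Percent growth is the endpoint: 0 to 100 indicates growth inhibition (40 means 60% inhibition), 0 means no net growth, and negative values indicate cell death.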 Unmarked numbers belong to inactive results. Active and inactive are the calls of the source. Rule for the calls: active = growth percent below 10; inactive = the rest.

Common to all, as to experiment: NCI-60 one-dose screen, 48 h (100 = growth as untreated, 0 = no growth, -100 = all killed)
Common to all, as to settings: 10 µM unless noted

Test [1] has as its system SR leukemia.
The test system of test [2] is RPMI-8226 leukemia.
Test [3] deals with OVCAR-8 ovarian.
For test [4], the system named is OVCAR-5 ovarian.
Test [5] relates to OVCAR-4 ovarian.
Test [6] concerns SK-OV-3 ovarian.
The subject of test [7] is OVCAR-3 ovarian.
The subject of test [8] is HS 578T breast.
The subject of test [9] is NCI/ADR-RES ovarian.
The subject of test [10] is T-47D breast.
Test [11] deals with BT-549 breast.
Test [12] concerns MDA-MB-435 melanoma.
In test [13] the test system is SW-620 colon.
Test [14] deals with MCF7 breast.
In test [15] the test system is HCT-116 colon.
For test [16], the system named is HCC-2998 colon.
The test system of test [17] is KM12 colon.
Test [18] has as its system IGROV1 ovarian.

Consider `COc1ccc(N=C2NN=C(c3ccc(F)cc3)CS2)cc1OC`, for which the growth in [1] is 53%; in test [2], 74.4%; in test [3] it was 105%; in test [4], 85.7%; in [5], 103%; in test [6], 104%. For the same compound, the growth in test [7] is 96.6%; in test [8], 110%; in test [9], 97.6%; in test [10] it was 86.7%; in test [11], 108%; in test [12], 83.3%. The growth is 98.6% in [13]; 104% in [14]; 96.1% in test [15]; 98.1% in test [16]; 99.2% in [17].

On to `C=C1C(=O)O[C@H]2[C@H]1CC/C(COC(=O)NCc1cc(OC)c(OC)c(OC)c1)=C\CC[C@@]1(C)O[C@@H]21`, for which the growth in test [1] was 4.5% (active); in test [2], 43.6%; in [3], 43.9%; in [4] it was 85%; in test [5], 60.5%; in test [6], 101%. For the same compound, the growth in test [7] was 21.2%; in test [8], 71.5%; in [9] it was 110%; in [10] it was 34%; in [11], 55.1%; in test [12] it was 62.8%. In addition, the growth in [13] is 15.6%; in test [14], 17%; in test [15], 18.7%; in test [16] it was 101%; in test [17], 92%.

In the case of `Nc1c(C(=O)Nc2ccccc2)sc2nc3c(cc12)CCC3`, the growth in test [1] is 39.6%; in [2], 83.4%; in [3], 88.2%; in test [4], 99.4%; in test [5], 78.9%; in test [6], 95.5%. Also, the growth in test [18] was 90.2%; in [8] it was 92.8%; in [9], 66.6%; in [10] it was 101%; in [11], 81.7%; in test [12] it was -1% (active). Besides, the growth in test [13] was 53.1%; in [14], 51.8%; in test [15], 66.6%; in test [16], 89.4%; in [17], 52.8%.

For `COC1=CC(c2ccc[nH]2)=N/C1=C\c1[nH]c(C)c(C(=O)CCCCC(=O)Nc2ccccc2)c1C`, the growth was 44% in test [1]; 126% in [2]; -46.4% (active) in test [3]; 64.4% in test [4]; 54.4% in test [5]; 77.5% in test [6]. In addition, the growth in test [7] is 40.6%; in [8] it was 82.2%; in test [9] it was 32.9%; in [10], 63.9%; in test [11], 13.9%; in test [12] it was 17%. Further, the growth in test [13] is -87.8% (active); in [14], -85.7% (active); in test [15], -100% (active); in test [16], 55.6%; in test [17], -3.11% (active).

`CCCCOc1nc2c(C)cccc2cc1C1CNC(=O)c2ccccc2N1` (stereo not drawn): the growth in [1] is 18.1%; in test [2], 57.5%; in test [3] it was 81.2%; in test [4], 112%; in [5], 71.7%; in test [6] it was 69.2%. Also, the growth was 20% in test [7]; 69.7% in test [8]; 51.3% in [9]; 58.4% in [10]; 74.5% in test [11]; 4.51% (active) in [12]. Further, the growth is 42.3% in test [13]; 15.8% in test [14]; 45.9% in [15]; 101% in [16]; 56.4% in test [17].

`CC(C)CCC[C@@H](C)[C@H]1CC[C@H]2[C@@H]3CC[C@H]4C/C(=N/O)CC[C@]4(C)[C@H]3CC[C@]12C`: the growth in [1] is 99.6%; in test [2] it was 101%; in test [3], 96.8%; in [4], 112%; in test [5], 119%; in test [6] it was 104%. Besides, the growth in [7] was 113%; in test [8] it was 101%; in test [9], 111%; in test [10] it was 103%; in test [11], 108%; in test [12], 103%. Also, the growth in test [13] is 97.9%; in [14], 103%; in test [15] it was 109%; in test [16] it was 86.3%; in [17], 108%.

In the case of `CCCCC(N)(C(=O)O)C1CCCC1` (stereo not drawn), the growth in [1] is 96.4%; in test [2], 111%; in [3], 97.2%; in test [4] it was 97.8%; in [5], 103%; in test [6], 117%. For the same compound, the growth in test [7] was 116%; in test [8] it was 122%; in test [9], 97.4%; in test [10], 110%; in [11] it was 103%; in test [12], 104%. The growth in test [13] is 105%; in test [14] it was 91.4%; in [15] it was 101%; in [16], 112%; in test [17] it was 113%.

With `COc1cc(C2C=C(C)N=C3SC=CN32)cc(OC)c1OC` (stereo not drawn), the growth in test [1] is 106%; in test [2] it was 113%; in test [3], 103%; in [4], 109%; in test [5] it was 108%; in [6] it was 112%. For the same compound, the growth in test [18] is 111%; in test [8], 103%; in test [9], 110%; in test [10], 98.8%; in test [11], 106%; in test [12], 98.6%. Also, the growth in test [13] is 111%; in [14], 93.3%; in [15] it was 101%; in test [16] it was 106%; in test [17], 111%.

With `O=C(Nc1ccc(Br)c(Cl)c1)c1cc(F)ccc1O`, the growth in test [1] was 0.366% (active); in [2] it was -16.1% (active); in test [3], 6.78% (active); in [4], 24.4%; in [5], 12.4%; in test [6], 3.58% (active). Moreover, the growth in test [7] was 12.1%; in test [8], 17.4%; in test [9] it was 6.11% (active); in [10], 3.88% (active); in test [11], -39% (active); in test [12] it was -11.3% (active). Moreover, the growth in test [13] was 7.76% (active); in test [14], 2.5% (active); in test [15] it was -21.8% (active); in test [16], 14.7%; in test [17], 2.98% (active).

The values are drawn from PubChem BioAssay (NCI).
